Laboratory results published in PubChem BioAssay AID588855 (National Center for Advancing Translational Sciences (NCATS), 2011).
The campaign covered roughly 410,000 compounds. About 5,000 (1.2%) were called active. Not shown: some 13% with an inconclusive outcome. This is one part of a sample in which actives are shown more often than they occur. Calls come from the whole dose curve; as a rule, active = well fitted inhibition curve with a large enough effect; inconclusive = small, poorly fitted or top-dose-only effect; inactive = no such curve, though single readings can be large or run the other way.

assay: qHTS for Inhibitors of TGF-b; details: HepG2 CAGA-GFP TGF-b/SMAD3 reporter, GFP fluorescence, 18 h, TGF-beta stimulated, 500 pg/mL final; series mostly up to 46.1 µM; activity, negative = inhibition: at the top concentration; note: nearly all actives have a fitted effect of over 65% in size
How it was run: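 First, reporter cells (HEPG2 CAGA-GFP) rested 2 h at 37 degrees C. Next, compounds were pinned in and TGF-beta added to 500 pg/mL final. After 18 h, GFP was imaged per cell and summed per well.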
% is set by controls: 0 for no effect and ±100 for the full control effect; potency is the fitted concentration of half-maximal effect.

Potency, active:
CC(C)c1ccccc1OCC(O)CN(CC(O)COc1cccc2ccccc12)C(C)C (stereo unspecified) 15.8 µM
O=C1/C(=C\c2ccc([N+](=O)[O-])cc2)CS(=O)(=O)C/C1=C/c1ccc([N+](=O)[O-])cc1 6.31 µM
CN(c1ccccc1)S(=O)(=O)c1cc(C(=O)OCC(=O)N2CCN(C(=O)c3ccco3)CC2)ccc1Cl 10 µM
CC1CCCCC1NC(=O)/C(C#N)=C/C=C/c1ccccc1[N+](=O)[O-] (stereo unspecified) 20 µM
Cc1ccc(S(=O)(=O)N2[C@@H](c3cccc(Cl)c3)C(C(=O)O)=CC[C@H]2c2ccc(Cl)c(Cl)c2)cc1 15.8 µM
Cc1nc(/N=C(\N)NC(=O)NC2CCCCC2)nc2ccccc12 12.6 µM
CCCCOc1ccc(CN2C(=O)C(=O)c3cc(Br)cc(C)c32)cc1OC 10 µM
COc1cccc2c1C(=O)c1c(O)c3c(c(O)c1C2=O)CC(O)(C(C)=NNC(=O)c1ccc(Cl)c(Cl)c1)CC3OC1CC(N)C(O)C(C)O1 (stereo unspecified) 1.12 µM
Cc1csc(NC(=S)Nc2cccc(Cl)c2)n1 8.91 µM
Cc1ccccc1C(=O)Nc1nnc(S(=O)(=O)N(C)c2ccc(Cl)cc2)s1 8.91 µM
Cc1cccc(NC(=S)NCc2ccc3[nH]c4c(c3c2)CCCC4)c1 25.1 µM
CC(C)N(C(=O)[C@H]1C[C@H](CC(=O)NC(C)(C)C)C(=O)N2CCc3c([nH]c4ccc(Cl)cc34)[C@]12C)C(C)C 11.2 µM
CC(=NNC(=S)N1CCCCCC1)c1ccccn1 1.26 µM

activity, negative = inhibition, inactive:
COc1cc(OC)c(NC(=O)c2c3c(nn2C)-c2ccccc2SC3)cc1Cl -32.2%
O=C(Cc1ccc(Cl)cc1)c1ccccc1 12.7%
CCOC(=O)c1c(SCC(=O)Nc2cccc(C)c2C)nc(=O)[nH]c1C 14.4%
CC(C)(C)c1ccc(C(=O)N2CCC(c3nc(-c4ccc(S(=O)(=O)N5CCCC5)cc4)no3)CC2)cc1 0%
CCOC(=O)c1c(-c2ccccc2)oc2cc(Br)c(O)c(C=O)c12 0%
COc1cccc(CNC(=O)CCC(=O)N2CC3CCCN3c3ccccc32)c1 (stereo unspecified) 1.62%
Cc1ccc(Cl)cc1NC(=O)CSc1nccn1C 1.32%
O=C(NCCCN1CCCCC1)c1ccc2c(c1)NC(=O)C(N1CCOCC1)S2 (stereo unspecified) -0.157%
O=C(NC1CC(=O)N(c2ccc(F)cc2)C1)C1CCCCC1 (stereo unspecified) 7.27%
CN(C)C(CNC(=O)c1ccc(OCc2cn3ccccc3n2)cc1)c1ccco1 (stereo unspecified) 9.62%
CCOC(=O)c1ccc(NC(=O)CC2C(=O)N(c3ccccc3)C(=O)N2Cc2cccs2)cc1 (stereo unspecified) -2.46%
CCOc1ccc(CNC(=O)CCc2c(C)nn(-c3ccc(N4CCCCC4)nn3)c2C)cc1 -29.5%
Cc1cccc(NC(=O)Cn2cc(S(=O)(=O)Cc3ccccc3Cl)c3ccccc32)c1 0%
COc1ccc(CCNC(=O)Cn2c(=O)n(-c3ccccc3)c(=O)c3c(C)c(C)sc32)cc1OC -1.27%
CCOC(=O)c1cnc2c(C)cc(Cl)cc2c1NCCc1ccc(OC)c(OC)c1 15.4%
CCOc1ccccc1N(CC)C(=O)Nc1cn(C)c(=O)c2ccccc12 -2.53%
COc1ccc(N(Cc2ccc(N(C)C)cc2)C(=O)c2ccc(S(C)(=O)=O)cc2)cc1 5.12%
O=C(Nc1cc(C(F)(F)F)ccc1Cl)c1cc2nc(-c3ccc4c(c3)OCO4)cc(C(F)(F)F)n2n1 0.776%
Cc1cccc(N2CCN(C3=C(c4ccccc4)C(=O)c4ccccc43)CC2)c1C 17%
CCCCC(CCCC)c1ccc(C=Nc2ccc(/C=C/c3ccnc4ccccc34)cc2)cc1 -15.9%
COc1ccc(OCC(=O)Nc2cccc(C(=O)OCc3cc(=O)n4nc(C)sc4n3)c2)cc1 0.41%
CC(C)(C)c1ccc(C(=O)Nc2ccc3c(c2)CCCN3C(=O)c2cccs2)cc1 30.1%
CCC(=O)N1N=C(c2ccc(OC)cc2)CC1c1cn(-c2ccccc2)nc1-c1cccs1 (stereo unspecified) 2.04%
Cc1noc(C)c1NC(=O)Nc1ccc2c(c1)C(=O)N([C@H](C)CO)C[C@H](C)[C@@H](CN(C)C(=O)Nc1ccccc1)O2 -2.4%
Cc1cc(C)n(-c2nc(C(F)(F)F)nc3ccccc23)n1 19.8%
CCOc1ccc(NC(=S)N2CCCCCC2)cc1 14.3%
Cc1ccc(Cn2cc(CCC(=O)NCc3ccc(OC(C)C)cc3)c3ccccc32)cc1 -19.7%
CC1(C)CC(=O)c2cc(C(=O)NCc3ccccc3)c(=O)[nH]c2C1 2.07%
CC1=C(C(=O)N2CCOCC2)CC(CC(=O)NCCN2CCOCC2)C(=O)N1CCC1=CCCCC1 (stereo unspecified) 7.65%
Cc1ccccc1Cn1c2ccccc2c2cnn(CC(=O)NCc3ccco3)c(=O)c21 -15%
O=C1COc2ccc(-c3csc(-c4ccc(Cl)cc4)n3)cc2N1 4.59%
COc1ccc(/C=C/c2ccccn2)cc1OC 5.76%
SCc1nc2ccc(Cl)cc2[nH]1 -2.28%
Cc1nc2nc(SCC(=O)NC3CCC(C)CC3)nn2c(C)c1Cc1ccccc1Cl (stereo unspecified) -30.1%
O=C(O)C1=C/C(=C/C=[N+]2c3cc(O)c(O[C@H]4OC(CO)[C@@H](O)[C@@H](O)[C@@H]4O)cc3C[C@@H]2C(=O)[O-])C[C@H](C(=O)O)N1 (stereo partly specified) -20.6%
O=C(CSc1ncnc2scc(-c3ccccc3)c12)NCc1ccc2c(c1)OCO2 -23.1%
C[C@H]1CN(c2ccc(Br)cc2)C(=O)[C@@H]1CC(=O)Nc1ccc(Br)cc1 14.4%
N#Cc1ccc[n+](CC(=O)c2ccc(F)cc2)c1 -10.5%
Nc1c(Cl)cc(-c2csc(N3CCCC3c3nc4cc(Cl)c(Cl)cc4n3CCOCCO)n2)cc1Cl (stereo unspecified) 3.19%
CC(C)c1ccc(NC(=O)C2CCN(c3nc(-c4ccc(C(C)C)cc4)no3)CC2)cc1 -7.98%
CCn1c2ccccc2c2cc(NC(=O)COc3ccc(C)cc3C)ccc21 -20.9%
O=C(Cn1nc(Cc2cccnc2)c2ccccc2c1=O)NCC1CCCO1 (stereo unspecified) 0.32%
Cc1cn(C)c(CC(=O)NCc2ccc(Cl)cc2)c1C(=O)O 10.5%
O=CNc1cc(-c2ccc(C(=O)N3CCOCC3)cc2)cn2c(-c3ccc(F)cc3)cnc12 -0.898%
OC[C@@H]1O[C@H](n2cnc3c(SCc4ccccc4)ncnc32)[C@H](O)[C@H]1O -27.6%
CC(NC(=S)Nc1ccccc1)C1COc2ccccc2O1 (stereo unspecified) 0%
O=C(Nc1cccc(F)c1)NC1CCCCCCC1 0%
COc1ccccc1Oc1ccc(S(=O)(=O)Nc2cccnc2)cc1 9.04%
